Test [1] is described as follows: antimalarial activity against Dd2 strain (AID 2302;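 active = growth inhibition above 50% at the single 2 µM test dose, taken to imply half-maximal potency below 2 µM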;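 also: 0% = DMSO untreated growth and 100% = chloroquine plus artemisinin killed control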). To be noted: P. falciparum Dd2 in RBCs, LDH growth readout, 72 h; at 2 µM; hits give high values.
Test [2] is described as follows: HepG2 cytotoxicity, primary screen, cytotoxicity control for P. falciparum antimalarial project, cell-based, ATP luminescence (AID 2303;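 active = inhibition above 50%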;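 also: 0% = DMSO wells and 100% = digitonin-killed cells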). To be noted: HepG2 viability, 24-48 h, at 10 µM, hits give high values.
The target of test [3] is L-lactate dehydrogenase (Plasmodium falciparum (isolate CDC / Honduras)) (UniProt Q27743). The experiment in a line: PfLDH activity inhibition – cell lysate, 3D7 strain, counter-screen for P. falciparum growth inhibition project (AID 2304).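 Also: 0% = vehicle and 100% = reference inhibitor.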 Particulars: P. falciparum 3D7 crude extract, LDH APAD/NBT absorbance; at 2 µM; hits give high values.
Sequence of L-lactate dehydrogenase (Plasmodium falciparum (isolate CDC / Honduras)) (Q27743 whole entry, looked up): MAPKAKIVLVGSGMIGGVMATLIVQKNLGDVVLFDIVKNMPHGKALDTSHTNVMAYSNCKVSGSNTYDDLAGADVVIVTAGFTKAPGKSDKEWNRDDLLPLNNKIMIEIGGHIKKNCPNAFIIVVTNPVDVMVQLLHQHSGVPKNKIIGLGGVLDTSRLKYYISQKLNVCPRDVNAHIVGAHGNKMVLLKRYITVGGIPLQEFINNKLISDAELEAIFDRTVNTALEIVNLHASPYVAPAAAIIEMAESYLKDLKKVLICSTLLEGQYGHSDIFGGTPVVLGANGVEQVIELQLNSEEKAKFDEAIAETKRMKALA
Test [4] in a line: inhibition of 3D7 malaria parasite growth – strain 3D7 (AID 2306).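 Also: 0% = DMSO wells and 100% = chloroquine plus artemisinin control wells.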 Particulars: P. falciparum 3D7 erythrocytic growth, LDH absorbance, 72 h; at 2 µM; hits give high values.
For test [5], the target named is Calcium-dependent protein kinase 1 (Plasmodium falciparum (isolate 3D7)) (UniProt P62344). Put plainly: PfCDPK1 kinase inhibitors, biochemical, TCAMS library (AID 1159585; cut-off not given, nearly all actives have IC50 up to about 0.98 µM;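 also: inhibitors leave more ATP so luminescence rises with inhibition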). Particulars: recombinant PfCDPK1, Kinase-Glo ATP depletion luminescence.
Sequence of Calcium-dependent protein kinase 1 (Plasmodium falciparum (isolate 3D7)) (P62344 whole entry, looked up): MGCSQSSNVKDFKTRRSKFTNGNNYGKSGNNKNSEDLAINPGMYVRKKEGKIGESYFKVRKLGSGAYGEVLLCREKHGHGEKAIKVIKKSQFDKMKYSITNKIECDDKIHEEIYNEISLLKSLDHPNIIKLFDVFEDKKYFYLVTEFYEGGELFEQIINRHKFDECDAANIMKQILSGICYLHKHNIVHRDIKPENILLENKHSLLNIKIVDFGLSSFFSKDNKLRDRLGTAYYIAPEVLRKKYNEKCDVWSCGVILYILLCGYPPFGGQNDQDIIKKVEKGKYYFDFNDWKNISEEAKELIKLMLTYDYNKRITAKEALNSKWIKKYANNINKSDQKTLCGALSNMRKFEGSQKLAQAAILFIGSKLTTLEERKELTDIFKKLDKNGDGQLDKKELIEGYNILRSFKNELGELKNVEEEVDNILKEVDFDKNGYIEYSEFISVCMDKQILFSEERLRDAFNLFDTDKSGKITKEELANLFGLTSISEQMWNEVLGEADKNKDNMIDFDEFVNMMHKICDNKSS
Test [6] concerns the target Plasmodium falciparum protein kinase 6 (PK6, PF3D7_1337100) (UniProt Q8IDW1). The experiment in a line: PfPK6 kinase inhibitors, biochemical, TCAMS library (AID 1159586). To be noted: recombinant PfPK6, Kinase-Glo ATP depletion luminescence.
Test [7] deals with Protein kinase 7 (PK7), Plasmodium falciparum 3D7 (PF3D7_0213400) (UniProt Q7YTF7). The experiment in a line: inhibition of Plasmodium PK7 catalytic activity – biochemical, TCAMS antimalarial set, Kinase-Glo luminescence (AID 1159587). Particulars: recombinant PfPK7, Kinase-Glo ATP depletion luminescence.
Sequence of Protein kinase 7 (PK7), Plasmodium falciparum 3D7 (PF3D7_0213400) (Q7YTF7 1-343): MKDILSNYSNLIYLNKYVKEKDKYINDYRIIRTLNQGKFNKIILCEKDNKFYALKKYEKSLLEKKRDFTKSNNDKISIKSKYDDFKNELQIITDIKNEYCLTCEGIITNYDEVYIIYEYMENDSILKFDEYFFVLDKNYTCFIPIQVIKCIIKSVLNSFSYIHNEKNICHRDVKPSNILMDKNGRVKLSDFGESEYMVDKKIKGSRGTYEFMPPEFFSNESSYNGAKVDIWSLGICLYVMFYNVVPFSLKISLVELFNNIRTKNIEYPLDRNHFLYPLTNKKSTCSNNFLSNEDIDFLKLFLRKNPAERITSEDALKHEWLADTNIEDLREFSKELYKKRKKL
The target in test [8] is Calcium-dependent protein kinase 4 (Plasmodium falciparum (isolate 3D7)) (UniProt Q8IBS5). The experiment in a line: PfCDPK4 kinase inhibitors, biochemical, TCAMS library (AID 1159588; cut-off not given, nearly all actives have IC50 up to about 0.91 µM). Particulars: recombinant PfCDPK4, Kinase-Glo ATP depletion luminescence.
Sequence of Calcium-dependent protein kinase 4 (Plasmodium falciparum (isolate 3D7)) (Q8IBS5 whole entry, looked up): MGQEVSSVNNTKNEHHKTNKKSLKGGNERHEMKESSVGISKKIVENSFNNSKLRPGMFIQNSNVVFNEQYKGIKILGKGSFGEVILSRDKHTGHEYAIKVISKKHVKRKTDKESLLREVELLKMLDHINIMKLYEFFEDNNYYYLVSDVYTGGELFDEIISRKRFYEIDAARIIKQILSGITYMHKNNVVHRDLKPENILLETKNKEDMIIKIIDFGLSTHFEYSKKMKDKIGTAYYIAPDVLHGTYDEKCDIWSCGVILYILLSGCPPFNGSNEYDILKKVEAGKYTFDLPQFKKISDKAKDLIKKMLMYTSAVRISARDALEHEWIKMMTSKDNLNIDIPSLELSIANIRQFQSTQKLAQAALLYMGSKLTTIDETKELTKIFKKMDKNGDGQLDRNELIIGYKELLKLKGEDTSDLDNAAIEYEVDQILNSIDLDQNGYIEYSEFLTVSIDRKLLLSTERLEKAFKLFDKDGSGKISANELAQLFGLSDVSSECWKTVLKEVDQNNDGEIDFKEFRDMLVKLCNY

A number with no mark means an inactive call. For some of these results: Measured potencies and affinities stand elsewhere. Active and inactive are the calls of the source. Unless noted, no rule for the calls is given here.

Sequence of Plasmodium falciparum protein kinase 6 (PK6, PF3D7_1337100) (Q8IDW1 1-305): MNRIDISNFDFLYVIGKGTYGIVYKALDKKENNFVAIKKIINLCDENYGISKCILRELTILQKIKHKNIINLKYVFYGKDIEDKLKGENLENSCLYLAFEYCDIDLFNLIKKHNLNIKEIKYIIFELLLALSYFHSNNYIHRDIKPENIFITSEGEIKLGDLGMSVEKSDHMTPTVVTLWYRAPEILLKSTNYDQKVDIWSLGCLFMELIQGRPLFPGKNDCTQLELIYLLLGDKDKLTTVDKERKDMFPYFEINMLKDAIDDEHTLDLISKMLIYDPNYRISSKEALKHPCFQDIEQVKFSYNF

Turning to `O=C(Nc1cccc(CN2CCCN(Cc3ccc(O)cc3)CC2)c1)c1cccc(F)c1`, the growth inhibition in test [1] is 4%; in test [4], 92% (active). Also, the inhibition in test [2] was 22%; in test [3], -2%. For the same molecule, the outcome in test [5], in test [6], in test [7] and in test [8] was inactive.
Regarding `Cc1cccc2[nH]c(-c3ccc(-c4cccc(NC(=O)Nc5ccc(Cl)cc5)c4)s3)nc12`, the growth inhibition in test [1] was 52% (active); in test [4] it was 102% (active). Moreover, the values for the inhibition in test [2] and in test [3] were 25% and -1%, respectively. Besides, the result in test [5], in test [6], in test [7] and in test [8] was inactive.
On to `COc1nc(Nc2cccc(C)c2)nc(OC)n1`, for which the growth inhibition in test [1] is -5%; in test [4] it was 94% (active). For the same molecule, the values for the inhibition in test [2] and in test [3] were 46% and 1%, respectively. In addition, the result in test [5], in test [6], in test [7] and in test [8] was inactive.
Consider `Cc1[nH]c(C)c(C2CCC(c3ccc(Cl)cc3)CC2)c(=O)c1Cl` (stereo not given), for which the growth inhibition in test [1] is 97% (active); in test [4] it was 98% (active). The inhibition in test [2] is 37%; in test [3] it was -9%. Also, the outcome in test [5], in test [6], in test [7] and in test [8] was inactive.
In the case of `CC(=O)Nc1ccc(Nc2c3ccccc3nc3ccccc23)cc1`, the growth inhibition was 62% (active) in test [1] and 89% (active) in test [4]. Also, the figures for the inhibition in test [2] and in test [3] were 41% and 3%, respectively. In addition, the outcome in test [5], in test [6], in test [7] and in test [8] was inactive.
Take `Cc1cc2ncn(-c3ccnc(N4CCN(CCCN5CCCC5)CC4)n3)c2cc1C`: the growth inhibition in test [1] was 49%; in test [4] it was 100% (active). In addition, the results for the inhibition in test [2] and in test [3] were 24% and -4%, respectively. For the same molecule, the result in test [5], in test [6], in test [7] and in test [8] was inactive.
For the molecule `CCc1sc(CN(CCCNc2cc(=O)c3ccccc3[nH]2)Cc2sc(CC)c(Br)c2-c2ccsc2)c(-c2ccsc2)c1Br`, the figures for the growth inhibition in test [1] and in test [4] were 98% (active) and 99% (active), respectively. Besides, the results for the inhibition in test [2] and in test [3] were 10% and 0%, respectively. Besides, the result in test [5], in test [6], in test [7] and in test [8] was inactive.
Consider `COc1ccc(Cl)cc1N1CCN(CCCNC(=O)c2ccc(-c3nc4cc(Cl)c(F)cc4[nH]3)s2)CC1`, for which the growth inhibition in test [1] was 98% (active); in test [4] it was 101% (active). Further, the inhibition in test [2] was 12%; in test [3] it was 4%. Moreover, the result in test [5], in test [6], in test [7] and in test [8] was inactive.
With `CCCC(C)Nc1nc(C)cc(N[C@@H](Cc2ccccc2)C(=O)NCCc2ccccc2)n1` (stereo not given in full), the growth inhibition in test [1] was 68% (active); in test [4] it was 97% (active). Besides, the inhibition in test [2] was 11%; in test [3], -3%. Moreover, the result in test [5], in test [6], in test [7] and in test [8] was inactive.
In the case of `Cc1cccc2[nH]c(-c3ccc(-c4ccc(CNCc5cnn(-c6ccccc6)n5)cc4)s3)nc12`, the growth inhibition was 48% in test [1] and 97% (active) in test [4]. Besides, the values for the inhibition in test [2] and in test [3] were 16% and -3%, respectively. The outcome in test [5], in test [6], in test [7] and in test [8] was inactive.
On to `CC(=O)Nc1ccc(CN(Cc2ccc(OC(C)(C)C)cc2)Cc2ccc3c(c2)OCCO3)cc1`, for which the values for the growth inhibition in test [1] and in test [4] were 75% (active) and 91% (active), respectively. The values for the inhibition in test [2] and in test [3] were 7% and 5%, respectively. Besides, the outcome in test [5], in test [6], in test [7] and in test [8] was inactive.
On to `CN1CCN(CC(=O)Nc2ccc(-c3ccc(-c4nc5ccc(C(F)(F)F)cc5[nH]4)cc3)cc2)CC1`, for which the growth inhibition in test [1] was 98% (active); in test [4], 101% (active). The results for the inhibition in test [2] and in test [3] were 43% and -3%, respectively. The outcome in test [5], in test [6], in test [7] and in test [8] was inactive.
Consider `COc1ccccc1CN1CCC(CNC(=O)c2cc(-c3ccc(N(C)C)cc3)cs2)C1` (stereo not given), for which the results for the growth inhibition in test [1] and in test [4] were 16% and 82% (active), respectively. Also, the inhibition was 17% in test [2] and -5% in test [3]. Further, the outcome in test [5], in test [6], in test [7] and in test [8] was inactive.
With `CCn1ccc2c3c(N)nc(N)nc3ccc21`, the growth inhibition is 2% in test [1] and 99% (active) in test [4]. For the same molecule, the inhibition in test [2] is 61% (active); in test [3] it was 6%. In addition, the outcome in test [5], in test [6], in test [7] and in test [8] was inactive.
Take `COc1ccc(NC(=O)c2csc(-c3cc(NC(=O)c4ccnc(N5CCCC5)c4)ccc3C)c2)cc1N1CCN(C)CC1`: the growth inhibition is 80% (active) in test [1] and 100% (active) in test [4]. Besides, the inhibition was 4% in test [2] and 1% in test [3]. The result in test [5], in test [6], in test [7] and in test [8] was inactive.
Consider `CN(C)c1ccc(-c2ccc(C(=O)NC3CCN(Cc4ccc(F)cc4)CC3)s2)cc1`, for which the growth inhibition was 19% in test [1] and 87% (active) in test [4]. Besides, the inhibition in test [2] is 34%; in test [3] it was -1%. The outcome in test [5], in test [6], in test [7] and in test [8] was inactive.
For `Cc1cccc2[nH]c(-c3cccc(-c4cccc(CN5CCCC5CN)c4)c3)nc12` (stereo not given), the growth inhibition is 72% (active) in test [1] and 101% (active) in test [4]. Also, the inhibition in test [2] was 15%; in test [3] it was 6%. In addition, the result in test [5], in test [6], in test [7] and in test [8] was inactive.
Regarding `O=C(Nc1cccc([N+](=O)[O-])c1)Nc1cccc(C(F)(F)F)c1`, the values for the growth inhibition in test [1] and in test [4] were 81% (active) and 92% (active), respectively. Besides, the inhibition in test [2] is 0%; in test [3] it was -8%. Moreover, the outcome in test [5], in test [6], in test [7] and in test [8] was inactive.
Take `CCN(CC)C(=O)C1CCCN(c2cc(C)nc(Nc3ccc(Cl)cc3)n2)C1` (stereo not given): the growth inhibition in test [1] was 64% (active); in test [4], 94% (active). In addition, the inhibition is 13% in test [2] and 1% in test [3]. Also, the outcome in test [5], in test [6], in test [7] and in test [8] was inactive.
Take `CC(C)c1ccc(NC(=O)NCC2CCCN(CCCCCNC(=O)/C=C/c3ccc(Cl)c(Cl)c3)C2)cc1` (stereo not given): the growth inhibition is 6% in test [1] and 98% (active) in test [4]. The inhibition in test [2] was 87% (active); in test [3] it was -13%. For the same molecule, the result in test [5], in test [6], in test [7] and in test [8] was inactive.

The values are drawn from PubChem BioAssay.
